From PubChem
V-ATPase pHluor: regulators of yeast V-ATPase proton pumping, primary screen, pHLuorin cytosolic pH fluorescence. response, % at 10 µM. 350,000 compounds, 0.37% hits. S. cerevisiae; in the data active = response mostly above about 7.3%, no sharp cut-off; inactive = mostly below about 5.4%; note: actives read high
PolyA inh: polyadenylation inhibitors in yeast reporter cells, primary screen, luminescence, S. cerevisiae; activity score, % at 12 µM; S. cerevisiae SKY197-pL101 polyadenylation reporter, beta-gal luminescence; efflux-impaired pdr1/pdr3 knockout yeast; score 100 = 6 SD above DMSO; 300,000 compounds, 0.02% hits;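 active = lowest replicate activity score at least 50, where 100 means six control SD above control mean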;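 note: yeast exposed to compound for 9 h at 30 °C; higher score means more reporter readthrough which indicates perturbed polyadenylation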
PKA-R1A activ: activators of PKA-R1A holoenzyme, primary screen, biochemical, fluorescence polarization, Cy5-IP20, bovine R1A, mouse PKAc. cAMP-dependent protein kinase type I-alpha regulatory subunit (Bos taurus) + …. PKA-R1A dissociation; scaled: DMSO 0%, 113 µM cGMP 100%. activation, % at 11.4 µM. 340,000 compounds, 0.083% hits;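 active = percent activation above the mean of all tested compounds plus 3 SD, cut at about 19% in these data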;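 note: higher means more PKAc released from R1A so a rise in polarization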
GASC-1 inh: inhibitors of GASC-1 histone demethylase, primary screen, biochemical, fluorescence, DELFIA europium; Lysine-specific demethylase 4C (Homo sapiens), Q9H3R0; GST-JMJD2C(1-420) H3K9me3 demethylation; inhibition, % at 2.35 µM; 330,000 compounds, 0.069% hits; AID 2099, 2009;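 active = more than half of a compound's replicate wells show inhibition beyond 50%, single wells judged on their own value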;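 note: signal counts dimethyl H3K9 product captured on neutravidin plate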
PKA-R2B activ: activators of PKA-R2B holoenzyme, primary screen, biochemical, fluorescence polarization, Cy5-IP20, human; cAMP-dependent protein kinase catalytic subunit beta (Homo sapiens) + cAMP-dependent …; PKA-R2B holoenzyme dissociation; R2B truncated from residue 108, S112A mutant; 0% DMSO only, 100% 113 µM cGMP; activation, % at 11.4 µM; 340,000 compounds, 0.079% hits; AID 504700, 2011;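 active = activation above a cutoff set at the mean over all compounds plus 3 SD, cut at about 18% in these data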;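 note: higher means more holoenzyme dissociation and a rise in polarization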
Target sequence (P31323 whole entry, looked up, other chains not shown, the tested form may be a part): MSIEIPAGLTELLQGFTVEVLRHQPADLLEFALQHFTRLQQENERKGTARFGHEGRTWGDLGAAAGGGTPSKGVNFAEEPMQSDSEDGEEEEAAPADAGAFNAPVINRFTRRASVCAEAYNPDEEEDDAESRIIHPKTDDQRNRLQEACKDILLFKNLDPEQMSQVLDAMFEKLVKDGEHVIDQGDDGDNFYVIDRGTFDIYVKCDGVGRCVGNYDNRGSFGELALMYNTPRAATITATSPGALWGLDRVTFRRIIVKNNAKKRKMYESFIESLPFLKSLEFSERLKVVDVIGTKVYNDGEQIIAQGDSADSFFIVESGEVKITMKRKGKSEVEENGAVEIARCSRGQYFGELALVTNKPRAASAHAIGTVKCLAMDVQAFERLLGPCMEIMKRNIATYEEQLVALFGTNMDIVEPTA
CR mimetic SO: reduction of superoxide in aged yeast, primary screen, HTS; S. cerevisiae aged cells, superoxide DHE fluorescence; stronger effect = lower value; superoxide response (% of plate mean), % at 10 µM; 330,000 compounds, 0.18% hits; AID 2690, 2010;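 active = superoxide response under a set limit, about three screen SD below normal, cut at about 65% in these data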;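 note: yeast aged for seven days with compound at 30 °C before DHE staining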
V-ATPase pH SP: yeast V-ATPase proton pumping modulators, confirmation, S. cerevisiae, pH-sensitive GFP, second cherry-pick. shares compounds with V-ATPase pHluor. S. cerevisiae pHLuorin cytosolic pH, V-ATPase proton transport. response, % at 10 µM. 980 compounds, 2% hits. AID 602197, 2012; in the data active = response above about 24%
Of the large screens only hits and unclear results are named; the others gave an inactive call (follow-up assays come after a bar, where shown). In the library only some 0.78% were active in any assay of this set; here they are far more common.

CC(Sc1nc(C(C)(C)C)cc(-c2ccccc2)c1C#N)C(=O)Nc1ccccc1 (stereo not given)	none
CCOC(=O)Cc1cc(=O)n2[nH]c(C)c(-c3ccccc3OC)c2n1	V-ATPase pHluor 19 | V-ATPase pH SP inactive
CC/C(C)=N\NC(=O)CNC(=O)c1ccc(Cl)cc1Cl	V-ATPase pHluor 12 | V-ATPase pH SP inactive
CCN(CC)C(=O)c1cc2cc([N+](=O)[O-])ccc2s1	V-ATPase pHluor 19 | V-ATPase pH SP inactive
Cc1cc(=O)n(-c2ccc(Cl)cc2)c(=O)[nH]1	none | V-ATPase pH SP inactive
CC(C)(C)OC(=O)NCC(=O)NNC(=O)C(C(=O)OCc1ccccc1)c1ccccc1 (stereo not given)	V-ATPase pHluor 8.8 (no result: PolyA inh) | V-ATPase pH SP inactive
Cc1cc(N2CCN(c3ccccn3)CC2)n2nc(C)nc2n1	V-ATPase pHluor 8.4 | V-ATPase pH SP inactive
Nc1c2c(=O)[nH]c(O)cc2nn1-c1ccccc1	none (no result: PolyA inh, GASC-1 inh, CR mimetic SO)
CCOC(=O)/C=C/[C@H]1CC(c2ccccc2)(c2ccccc2)CO1	none (no result: PolyA inh)
O=C(NCC(c1ccco1)N1CCCC1)c1sc2cc(F)ccc2c1Cl (stereo not given)	V-ATPase pHluor 8.6 (no result: PolyA inh) | V-ATPase pH SP inactive
COc1ccc(S(=O)(=O)NC2CCCC2)cc1C(N)=O	none
CN(C)/C=C(\C(=O)c1ccccc1)c1nnnn1-c1ccc(F)cc1	V-ATPase pHluor 21 | V-ATPase pH SP inactive
COc1ccc(OC)c(NC(=O)CSc2ncccc2C(=O)O)c1	none
CN(C)c1ccc(/C=C/c2ccc3ccccc3n2)cc1	none
CC(=O)Nc1cccc(CNCc2cccc(NC(C)=O)c2)c1	none
CC(=O)Nc1ccc(NC(=O)c2ccc(C)c(S(=O)(=O)Nc3cccc(C)c3)c2)cc1	V-ATPase pHluor 10.4 | V-ATPase pH SP inactive
COC(=O)N/N=C/c1cn(Cc2ccccc2Cl)c2ccccc12	none
COc1nn(-c2nc(-c3ccccc3)cc(C(F)(F)F)n2)cc1[N+](=O)[O-]	V-ATPase pHluor 17 | V-ATPase pH SP inactive
COc1ccc(N2CCN(C(=O)c3ccc(S(=O)(=O)N4CCCCCC4)cc3)CC2)cc1	V-ATPase pHluor 13 (no result: PolyA inh, GASC-1 inh, CR mimetic SO) | V-ATPase pH SP inactive
Cc1cc(NC(=O)COC(=O)C2CC(=O)N(c3ccccc3)C2)no1 (stereo not given)	none
Cn1nc(C(=O)NNC(=O)c2ccccc2Br)c2ccccc2c1=O	V-ATPase pHluor 9.5 (no result: PolyA inh, GASC-1 inh, CR mimetic SO) | V-ATPase pH SP inactive
FC(F)c1nc2ccccc2[nH]1	none
CN(C)/C=N/c1sc2c(c1C#N)CCCC2	V-ATPase pHluor 11 | V-ATPase pH SP inactive
COc1cccc(OCCNC(=O)Nc2cc(F)c(F)cc2Cl)c1	none
Cn1c(SCC(=O)Nc2ccccc2)nc(O)cc1=O	V-ATPase pHluor 8.9 | V-ATPase pH SP inactive
S=C1NC[C@H](Cc2ccccc2)N1CCc1cccc2ccccc12	none
Cc1ccc(C)c(N2CCN(C(=O)CCCn3ncn4c(cc5occc54)c3=O)CC2)c1	none
CCCc1n[nH]c2c1C(=O)CC(C)(C)C2	none
CCOC(=O)CSCC(=O)Nc1c(C(=O)C2CC2)oc2ccccc12	V-ATPase pHluor 7.5 | V-ATPase pH SP inactive
COC(=O)c1ccc(CO/N=C(\NC(C)=O)c2nonc2NC(C)=O)cc1	none
COc1ccc(Cl)cc1S(=O)(=O)N1CCCC(C(=O)N2CCOCC2)C1 (stereo not given)	V-ATPase pHluor 9.5 | V-ATPase pH SP inactive
Nc1c(N(CCC2=CCCCC2)C(=O)Cc2ccccc2F)c(=O)[nH]c(=O)n1Cc1ccccc1	none (no result: PolyA inh)
O=C(c1ccc([N+](=O)[O-])o1)N1CCN(c2nc3ccc(F)cc3s2)CC1	V-ATPase pHluor 66.8 | V-ATPase pH SP 40.5
COc1ccc(CC(=O)n2[nH]c(=O)cc(C)c2=O)cc1OC	none
COc1ccc(CNC(=O)COC(=O)c2cccs2)cc1	none
CC(CNc1ccc(Cl)cc1)(CNc1ccc(Cl)cc1)[N+](=O)[O-]	V-ATPase pHluor 8.8 (no result: PolyA inh, GASC-1 inh, CR mimetic SO) | V-ATPase pH SP inactive
COc1ccc(-n2nnnc2/C(=C/N(C)C)C(=O)c2ccccc2)cc1	none
O=C(CCCc1ccncc1)c1ccccc1	none (no result: PolyA inh, GASC-1 inh, CR mimetic SO)
Cc1cc(C)c(C)c(S(=O)(=O)N2CCN(C(=O)c3ccccn3)CC2)c1C	none (no result: PolyA inh, GASC-1 inh)
CN(Cc1ccc(F)cc1)C(=O)c1ccc(NC(=O)CC2SC(N3CCCC3)=NC2=O)cc1 (stereo not given)	none
CCOC(=O)N1CCN(C(=O)c2cc3n(n2)C(C(F)(F)F)CC(c2ccc4c(c2)OCO4)N3)CC1 (stereo not given)	V-ATPase pHluor 7.4 | V-ATPase pH SP inactive
Cn1c(N)c(C(=O)c2ccc(F)cc2F)c(=O)n(C)c1=O	V-ATPase pHluor 8.4 | V-ATPase pH SP inactive
FC(F)(F)c1cc(-c2ccccc2)nc(-n2cc(Cl)cn2)n1	none
CC1=C(C(=O)Nc2cc(C(=O)NCc3ccccc3)ccc2C)SCCO1	V-ATPase pHluor 55 (no result: PolyA inh, GASC-1 inh, CR mimetic SO) | V-ATPase pH SP inactive
CCCCc1cc(=O)oc2cc(C)cc(OCC(=O)N3CCC(C(=O)O)(c4ccccc4)CC3)c12	none
Cc1ccc(-c2c[n+](CC(=O)Nc3cc(=O)n(C)c(=O)n3C)c3n2CCC3)cc1	none
CCCCn1c(N)c(N(Cc2ccccc2OC)C(=O)CCC(C)C)c(=O)[nH]c1=O	none
O=S(=O)(c1ccccc1)N(CC(O)Cn1c2ccccc2c2ccccc21)c1ccccc1 (stereo not given)	V-ATPase pHluor 7.8 | V-ATPase pH SP inactive
O[C@@H]1CN(C2CCN(Cc3ccccc3)CC2)CC[C@H]1N1CCCCCC1	V-ATPase pHluor 11 (no result: PolyA inh, GASC-1 inh, CR mimetic SO) | V-ATPase pH SP inactive
O=C(O)CCCC(=O)N1CCCC1	V-ATPase pHluor 11.8 | V-ATPase pH SP inactive
c1ccc(CSc2nnc(SCc3ccccn3)s2)nc1	V-ATPase pHluor 11 | V-ATPase pH SP inactive
CCCC(=O)Nc1ccc(C(=O)Nc2cccc(OC)c2)cc1	V-ATPase pHluor 9.7 | V-ATPase pH SP inactive
N#CC(c1ccccc1)C(CC(=O)c1ccccc1)c1ccccc1 (stereo not given)	none (no result: PolyA inh, GASC-1 inh, CR mimetic SO)
